# The entries come from a sample that favours the strongest signals as a whole.
# Experiments:
# Assay in all cases: glycan array binding signal (z-score within array); higher = stronger binding
# [1] = system: Neu5Ac(a2-3)Gal(b1-3)GlcNAc; conditions: glycan notation: IUPAC condensed, linker removed
# Outline: (§1)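 Glycan array data were curated from 3228 arrays in the Consortium for Functional Glycomics database and kept only where the protein sequence was available. Glycan names were converted to IUPAC-condensed notation, and columns mapping to the same glycan were averaged. The binding signal is a within-array Z-score, averaged across arrays of the same protein sequence at different concentrations or buffers and across linkers. Negative Z-scores can be read as non-binding.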
# [2] = system: Neu5Ac(a2-3)Gal(b1-3)GlcNAc(b1-3)Gal(b1-4)GlcNAc; conditions: glycan notation: IUPAC condensed, linker removed
# Outline: as §1
# [3] = system: Neu5Ac(a2-3)Gal(b1-3)[Neu5Ac(a2-6)]GalNAc; conditions: glycan notation: IUPAC condensed, linker removed
# Outline: as §1
# [4] = system: Neu5Ac(a2-3)Gal(b1-4)GlcNAc(b1-2)Man(a1-3)[Neu5Ac(a2-6)Gal(b1-4)GlcNAc(b1-2)Man(a1-6)]Man(b1-4)GlcNAc(b1-4)GlcNAc; conditions: glycan notation: IUPAC condensed, linker removed
# Outline: as §1
# [5] = system: Neu5Ac(a2-3)Gal(b1-4)GlcNAc(b1-3)Gal(b1-4)GlcNAc(b1-3)Gal(b1-4)GlcNAc(b1-2)Man(a1-3)[Neu5Ac(a2-3)Gal(b1-4)GlcNAc(b1-3)Gal(b1-4)GlcNAc(b1-3)Gal(b1-4)GlcNAc(b1-2)Man(a1-6)]GalNAc; conditions: glycan notation: IUPAC condensed, linker removed
# Outline: as §1
# [6] = system: Neu5Ac(a2-3)Gal(b1-3)[Fuc(a1-4)]GlcNAc; conditions: glycan notation: IUPAC condensed, linker removed
# Outline: as §1
# [7] = system: Neu5Ac(a2-3)Gal(b1-4)GlcNAc(b1-3)Gal(b1-3)GlcNAc; conditions: glycan notation: IUPAC condensed, linker removed
# Outline: as §1
# [8] = system: Neu5Ac(a2-3)Gal(b1-3)GlcNAc6S; conditions: glycan notation: IUPAC condensed, linker removed
# Outline: as §1
# [9] = system: Neu5Ac(a2-3)Gal(b1-4)GlcNAc(b1-2)Man(a1-3)[GlcNAc(b1-2)Man(b1-4)GlcNAc(b1-2)Man(a1-6)]Man(b1-4)GlcNAc(b1-4)GlcNAc; conditions: glycan notation: IUPAC condensed, linker removed
# Outline: as §1
# [10] = system: Neu5Ac(a2-3)Gal(b1-3)GlcNAc(b1-2)Man; conditions: glycan notation: IUPAC condensed, linker removed
# Outline: as §1
# [11] = system: Neu5Ac(a2-3)Gal(b1-3)GlcNAc(b1-6)GalNAc; conditions: glycan notation: IUPAC condensed, linker removed; mutation: R125K
# Outline: as §1
# [12] = system: Neu5Ac(a2-3)Gal(b1-3)[GlcNAc(b1-6)]GalNAc; conditions: glycan notation: IUPAC condensed, linker removed; mutation: R125K
# Outline: as §1
# [13] = system: Neu5Ac(a2-3)Gal(b1-4)GlcNAc(b1-2)Man(a1-3)[GlcNAc(b1-4)][Neu5Ac(a2-3)Gal(b1-4)GlcNAc(b1-2)Man(a1-6)]Man(b1-4)GlcNAc(b1-4)GlcNAc; conditions: glycan notation: IUPAC condensed, linker removed
# Outline: as §1
# [14] = system: Neu5Ac(a2-3)Gal(b1-4)GlcNAc(b1-2)Man(a1-3)[Neu5Ac(a2-3)Gal(b1-4)GlcNAc(b1-2)Man(a1-6)]Man(b1-4)GlcNAc(b1-4)[Fuc(a1-6)]GlcNAc; conditions: glycan notation: IUPAC condensed, linker removed; mutation: R125K
# Outline: as §1
# [15] = system: Neu5Ac(a2-3)Gal(b1-4)GlcNAc(b1-2)[Neu5Ac(a2-3)Gal(b1-4)GlcNAc(b1-4)]Man(a1-3)[GlcNAc(b1-4)][Neu5Ac(a2-3)Gal(b1-4)GlcNAc(b1-4)Man(a1-6)]Man(b1-4)GlcNAc(b1-4)GlcNAc; conditions: glycan notation: IUPAC condensed, linker removed; mutation: R125K
# Outline: as §1
# [16] = system: Neu5Ac(a2-3)Gal(b1-4)GlcNAc(b1-2)[Neu5Ac(a2-3)Gal(b1-4)GlcNAc(b1-6)]Man(a1-6)[Neu5Ac(a2-3)Gal(b1-4)GlcNAc(b1-2)Man(a1-3)]Man(b1-4)GlcNAc(b1-4)GlcNAc; conditions: glycan notation: IUPAC condensed, linker removed
# Outline: as §1
# [17] = system: Neu5Ac(a2-3)Gal(b1-4)GlcNAc(b1-3)Gal(b1-4)GlcNAc(b1-2)Man(a1-3)[Neu5Ac(a2-3)Gal(b1-4)GlcNAc(b1-3)Gal(b1-4)GlcNAc(b1-2)Man(a1-6)]Man(b1-4)GlcNAc(b1-4)GlcNAc; conditions: glycan notation: IUPAC condensed, linker removed; mutation: R125K
# Outline: as §1
# [18] = system: Neu5Ac(a2-3)Gal(b1-4)GlcNAc(b1-2)[Neu5Ac(a2-3)Gal(b1-4)GlcNAc(b1-4)]Man(a1-3)[GlcNAc(b1-4)][Neu5Ac(a2-3)Gal(b1-4)GlcNAc(b1-2)[Neu5Ac(a2-3)Gal(b1-4)GlcNAc(b1-6)]Man(a1-6)]Man(b1-4)GlcNAc(b1-4)GlcNAc; conditions: glycan notation: IUPAC condensed, linker removed
# Outline: as §1
# [19] = system: Neu5Ac(a2-3)Gal(b1-3)GlcNAc(b1-3)GalNAc; conditions: glycan notation: IUPAC condensed, linker removed
# Outline: as §1
# [20] = system: Neu5Ac(a2-3)Gal(b1-3)[Neu5Ac(a2-3)Gal(b1-4)]GlcNAc; conditions: glycan notation: IUPAC condensed, linker removed
# Outline: as §1
# Chain of Avaren (Actinomycete K97) (chain, as listed by the source): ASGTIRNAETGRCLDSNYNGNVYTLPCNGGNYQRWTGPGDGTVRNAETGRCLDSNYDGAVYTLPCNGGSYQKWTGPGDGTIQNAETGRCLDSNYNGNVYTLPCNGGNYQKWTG
# Chain of PILRa (Mus musculus), Q2YSF3 (Q2YSF3 entry or part of it): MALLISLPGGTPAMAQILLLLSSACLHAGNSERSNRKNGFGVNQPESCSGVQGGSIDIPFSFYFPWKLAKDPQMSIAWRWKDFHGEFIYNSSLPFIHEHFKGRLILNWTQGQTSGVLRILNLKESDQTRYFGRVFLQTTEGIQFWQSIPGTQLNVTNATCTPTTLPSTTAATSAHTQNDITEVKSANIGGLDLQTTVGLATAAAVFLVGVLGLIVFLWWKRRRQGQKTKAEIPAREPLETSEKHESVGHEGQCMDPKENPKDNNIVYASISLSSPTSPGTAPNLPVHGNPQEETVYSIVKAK
# Chain of PILRb (Mus musculus), Q2YSF2 (Q2YSF2 entry or part of it): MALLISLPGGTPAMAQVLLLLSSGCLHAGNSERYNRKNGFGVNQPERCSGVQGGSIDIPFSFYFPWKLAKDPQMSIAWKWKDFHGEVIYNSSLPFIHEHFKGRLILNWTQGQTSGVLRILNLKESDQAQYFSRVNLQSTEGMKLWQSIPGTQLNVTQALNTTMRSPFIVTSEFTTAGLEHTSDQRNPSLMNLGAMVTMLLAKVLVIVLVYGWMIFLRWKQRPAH
# Chain of Neurocan (Homo sapiens), O14594 (O14594 other isoform, or with tags, fused parts or gaps): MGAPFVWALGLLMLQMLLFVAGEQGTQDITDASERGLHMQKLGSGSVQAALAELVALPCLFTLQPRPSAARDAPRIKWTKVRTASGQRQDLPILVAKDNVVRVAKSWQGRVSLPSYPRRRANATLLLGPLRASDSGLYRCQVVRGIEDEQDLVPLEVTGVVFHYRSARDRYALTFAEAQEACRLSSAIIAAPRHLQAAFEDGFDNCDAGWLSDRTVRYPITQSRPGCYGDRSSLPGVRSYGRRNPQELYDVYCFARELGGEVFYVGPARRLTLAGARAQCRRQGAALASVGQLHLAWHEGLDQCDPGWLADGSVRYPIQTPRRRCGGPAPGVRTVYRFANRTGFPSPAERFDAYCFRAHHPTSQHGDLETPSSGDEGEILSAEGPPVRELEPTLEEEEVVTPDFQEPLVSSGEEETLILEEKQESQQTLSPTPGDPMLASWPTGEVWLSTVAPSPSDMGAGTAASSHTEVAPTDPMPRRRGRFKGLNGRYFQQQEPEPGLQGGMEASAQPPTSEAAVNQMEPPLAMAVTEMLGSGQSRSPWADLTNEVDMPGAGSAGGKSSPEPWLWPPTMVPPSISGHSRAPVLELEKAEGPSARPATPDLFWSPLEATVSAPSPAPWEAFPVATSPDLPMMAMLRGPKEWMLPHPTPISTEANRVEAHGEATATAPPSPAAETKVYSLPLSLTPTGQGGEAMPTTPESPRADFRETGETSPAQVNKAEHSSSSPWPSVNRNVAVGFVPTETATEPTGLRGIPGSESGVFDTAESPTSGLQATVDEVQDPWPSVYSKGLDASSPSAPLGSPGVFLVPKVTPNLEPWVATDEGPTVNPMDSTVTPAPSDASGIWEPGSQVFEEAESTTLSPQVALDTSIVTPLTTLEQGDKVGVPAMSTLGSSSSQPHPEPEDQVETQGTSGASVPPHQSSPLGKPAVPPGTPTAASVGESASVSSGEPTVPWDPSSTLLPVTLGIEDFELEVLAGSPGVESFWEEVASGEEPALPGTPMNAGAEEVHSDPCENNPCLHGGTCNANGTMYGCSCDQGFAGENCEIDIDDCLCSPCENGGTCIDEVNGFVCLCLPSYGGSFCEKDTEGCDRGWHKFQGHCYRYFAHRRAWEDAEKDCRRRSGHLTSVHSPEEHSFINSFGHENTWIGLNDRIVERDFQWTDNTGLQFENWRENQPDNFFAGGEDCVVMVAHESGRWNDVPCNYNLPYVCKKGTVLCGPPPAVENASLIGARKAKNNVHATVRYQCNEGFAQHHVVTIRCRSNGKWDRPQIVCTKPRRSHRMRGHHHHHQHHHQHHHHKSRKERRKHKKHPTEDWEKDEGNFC
# Chain of SRLC (Mus musculus), Q8VIF6 (Q8VIF6 other isoform, or with tags, fused parts or gaps): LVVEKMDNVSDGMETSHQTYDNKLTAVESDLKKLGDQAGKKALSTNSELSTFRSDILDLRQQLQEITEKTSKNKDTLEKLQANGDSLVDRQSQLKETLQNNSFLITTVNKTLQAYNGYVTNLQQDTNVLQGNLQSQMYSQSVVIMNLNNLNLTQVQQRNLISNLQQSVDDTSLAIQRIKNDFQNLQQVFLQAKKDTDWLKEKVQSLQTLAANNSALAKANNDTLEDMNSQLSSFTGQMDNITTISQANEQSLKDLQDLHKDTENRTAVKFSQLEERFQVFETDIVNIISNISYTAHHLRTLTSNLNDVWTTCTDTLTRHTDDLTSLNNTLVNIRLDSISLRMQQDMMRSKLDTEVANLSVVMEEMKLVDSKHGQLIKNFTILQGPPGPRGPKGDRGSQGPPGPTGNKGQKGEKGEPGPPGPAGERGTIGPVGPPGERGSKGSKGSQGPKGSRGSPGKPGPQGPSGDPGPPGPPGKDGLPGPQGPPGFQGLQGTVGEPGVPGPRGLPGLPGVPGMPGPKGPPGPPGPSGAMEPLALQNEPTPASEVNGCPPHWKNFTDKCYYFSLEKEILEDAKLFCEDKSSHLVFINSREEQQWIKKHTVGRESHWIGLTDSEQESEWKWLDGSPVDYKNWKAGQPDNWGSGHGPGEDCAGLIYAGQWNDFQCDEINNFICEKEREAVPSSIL
# Chain of Aggrecan (Rattus norvegicus), NP_071526 (chain, as listed by the source): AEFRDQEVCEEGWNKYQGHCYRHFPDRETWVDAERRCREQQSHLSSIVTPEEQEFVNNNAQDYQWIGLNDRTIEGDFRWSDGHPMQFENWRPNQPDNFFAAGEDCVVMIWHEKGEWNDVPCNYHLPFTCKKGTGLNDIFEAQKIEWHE
# Chain of 6RG (Lolium perenne) (chain, as listed by the source): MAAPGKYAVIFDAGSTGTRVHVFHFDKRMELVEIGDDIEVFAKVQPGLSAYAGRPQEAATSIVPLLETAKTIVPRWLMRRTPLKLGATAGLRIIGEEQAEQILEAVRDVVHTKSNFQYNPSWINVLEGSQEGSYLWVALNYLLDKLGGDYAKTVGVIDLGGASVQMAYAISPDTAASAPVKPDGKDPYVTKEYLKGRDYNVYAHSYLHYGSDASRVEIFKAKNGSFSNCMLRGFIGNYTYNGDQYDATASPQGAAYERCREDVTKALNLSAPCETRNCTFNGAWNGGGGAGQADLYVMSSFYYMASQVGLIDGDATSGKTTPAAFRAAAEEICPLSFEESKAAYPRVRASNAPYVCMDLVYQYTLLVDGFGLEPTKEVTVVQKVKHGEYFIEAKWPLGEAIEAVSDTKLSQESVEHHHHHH
# Chain of C3b (Homo sapiens), P01024 (P01024 23-667): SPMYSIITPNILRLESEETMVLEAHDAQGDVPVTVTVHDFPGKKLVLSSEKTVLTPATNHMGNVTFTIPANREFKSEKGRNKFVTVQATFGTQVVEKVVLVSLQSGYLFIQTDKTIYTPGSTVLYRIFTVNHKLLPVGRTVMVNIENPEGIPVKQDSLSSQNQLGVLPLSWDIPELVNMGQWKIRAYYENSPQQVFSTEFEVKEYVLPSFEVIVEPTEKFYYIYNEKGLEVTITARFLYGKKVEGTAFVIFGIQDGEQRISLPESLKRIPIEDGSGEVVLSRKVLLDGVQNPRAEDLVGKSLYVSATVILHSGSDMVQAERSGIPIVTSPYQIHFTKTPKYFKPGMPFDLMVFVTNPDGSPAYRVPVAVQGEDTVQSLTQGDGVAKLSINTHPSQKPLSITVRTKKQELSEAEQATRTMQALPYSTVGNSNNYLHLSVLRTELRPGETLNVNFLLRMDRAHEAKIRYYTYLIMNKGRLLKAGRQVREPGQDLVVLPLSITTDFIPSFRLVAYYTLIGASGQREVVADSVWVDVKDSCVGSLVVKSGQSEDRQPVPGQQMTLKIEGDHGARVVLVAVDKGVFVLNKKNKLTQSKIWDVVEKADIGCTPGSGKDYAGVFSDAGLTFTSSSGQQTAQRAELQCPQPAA
# Chain of wLAT-1A (Homo sapiens), Q01650 (Q01650 whole entry): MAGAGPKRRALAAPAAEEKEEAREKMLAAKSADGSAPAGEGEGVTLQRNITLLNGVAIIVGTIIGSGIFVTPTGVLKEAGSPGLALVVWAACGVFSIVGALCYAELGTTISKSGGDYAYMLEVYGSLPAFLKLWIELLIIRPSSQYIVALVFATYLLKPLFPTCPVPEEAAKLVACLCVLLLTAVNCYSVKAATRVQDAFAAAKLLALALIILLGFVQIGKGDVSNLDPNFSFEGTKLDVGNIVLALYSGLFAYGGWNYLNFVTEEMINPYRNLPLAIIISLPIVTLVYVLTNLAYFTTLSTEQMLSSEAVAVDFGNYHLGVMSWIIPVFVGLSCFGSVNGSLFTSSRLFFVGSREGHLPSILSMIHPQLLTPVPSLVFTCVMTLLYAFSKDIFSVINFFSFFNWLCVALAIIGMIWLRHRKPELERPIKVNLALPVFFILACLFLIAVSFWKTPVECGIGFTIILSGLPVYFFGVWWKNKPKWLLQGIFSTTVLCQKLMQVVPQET
substance,measurement,setting,value
"wLAT-1A (Homo sapiens), Q01650",glycan array binding signal (z-score),[1],-0.345
Avaren (Actinomycete K97),glycan array binding signal (z-score),[2],-0.128
same,glycan array binding signal (z-score),[3],-0.174
same,glycan array binding signal (z-score),[4],-0.137
same,glycan array binding signal (z-score),[5],0.039
"Aggrecan (Rattus norvegicus), NP_071526",glycan array binding signal (z-score),[6],-0.038
"Neurocan (Homo sapiens), O14594",glycan array binding signal (z-score),[1],2.76
same,glycan array binding signal (z-score),[7],0.948
6RG (Lolium perenne),glycan array binding signal (z-score),[4],-0.191
"PILRa (Mus musculus), Q2YSF3",glycan array binding signal (z-score),[8],-0.412
same,glycan array binding signal (z-score),[3],3.58
same,glycan array binding signal (z-score),[9],-0.185
"Siglec-8 (Homo sapiens), Q9NYZ4",glycan array binding signal (z-score),[10],1.28
same,glycan array binding signal (z-score),[11],0.063
same,glycan array binding signal (z-score),[1]; mutation: R125K,-0.024
same,glycan array binding signal (z-score),[12],-0.157
same,glycan array binding signal (z-score),[13],-0.203
same,glycan array binding signal (z-score),[14],0.029
same,glycan array binding signal (z-score),[15],0.406
same,glycan array binding signal (z-score),[16],0.635
same,glycan array binding signal (z-score),[17],-0.161
MpAFP RI GFP (Marinomonas primoryensis),glycan array binding signal (z-score),[18],-0.808
"SRLC (Mus musculus), Q8VIF6",glycan array binding signal (z-score),[3],-0.214
"PILRb (Mus musculus), Q2YSF2",glycan array binding signal (z-score),[19],-0.463
same,glycan array binding signal (z-score),[9],-0.119
"C3b (Homo sapiens), P01024",glycan array binding signal (z-score),[20],-0.041

# Source: the supplement of paper PMC8728848
